Test results published in ChEMBL document CHEMBL2218924, “A broad activity screen in support of a chemogenomic map for kinase signalling research and drug discovery” (Biochem J, 2013).

Columns and labels:
[1] = molecular target: Insulin receptor (Homo sapiens) (UniProt P06213); conditions: at 10 µM
[2] = molecular target: Insulin receptor (Homo sapiens) (UniProt P06213); conditions: at 1 µM
[3] = molecular target: Insulin receptor (Homo sapiens) (UniProt P06213); conditions: at 10 µM; remark: listed apart in the source
[4] = molecular target: Interleukin-1 receptor-associated kinase 1 (Homo sapiens) (UniProt P51617); conditions: at 1 µM
Chain of Interleukin-1 receptor-associated kinase 1 (Homo sapiens) (P51617 whole entry, looked up): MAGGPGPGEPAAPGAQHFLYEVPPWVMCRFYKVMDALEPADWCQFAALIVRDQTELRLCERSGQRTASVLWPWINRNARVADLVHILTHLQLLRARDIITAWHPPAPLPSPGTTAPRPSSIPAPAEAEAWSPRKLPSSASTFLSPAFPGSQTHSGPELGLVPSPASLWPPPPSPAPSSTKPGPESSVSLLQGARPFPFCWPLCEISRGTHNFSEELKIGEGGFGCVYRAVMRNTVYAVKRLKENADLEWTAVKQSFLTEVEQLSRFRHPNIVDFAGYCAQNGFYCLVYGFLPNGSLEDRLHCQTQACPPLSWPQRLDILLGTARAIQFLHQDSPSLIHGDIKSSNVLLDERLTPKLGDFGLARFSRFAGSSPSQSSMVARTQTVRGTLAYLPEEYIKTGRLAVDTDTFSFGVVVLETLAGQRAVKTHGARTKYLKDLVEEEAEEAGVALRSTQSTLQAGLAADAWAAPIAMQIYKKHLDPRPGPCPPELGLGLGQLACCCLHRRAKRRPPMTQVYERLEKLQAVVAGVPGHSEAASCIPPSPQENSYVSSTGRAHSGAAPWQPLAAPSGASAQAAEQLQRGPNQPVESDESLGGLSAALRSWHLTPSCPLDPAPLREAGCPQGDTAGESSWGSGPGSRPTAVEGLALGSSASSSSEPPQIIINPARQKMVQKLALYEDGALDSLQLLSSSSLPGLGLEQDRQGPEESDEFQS

[5] = molecular target: Interleukin-1 receptor-associated kinase 1 (Homo sapiens) (UniProt P51617); conditions: at 10 µM
[6] = molecular target: T1, Interleukin-1 receptor-associated kinase 4 (Homo sapiens) (UniProt Q9NWZ3); conditions: at 1 µM
T1 sequence (whole entry): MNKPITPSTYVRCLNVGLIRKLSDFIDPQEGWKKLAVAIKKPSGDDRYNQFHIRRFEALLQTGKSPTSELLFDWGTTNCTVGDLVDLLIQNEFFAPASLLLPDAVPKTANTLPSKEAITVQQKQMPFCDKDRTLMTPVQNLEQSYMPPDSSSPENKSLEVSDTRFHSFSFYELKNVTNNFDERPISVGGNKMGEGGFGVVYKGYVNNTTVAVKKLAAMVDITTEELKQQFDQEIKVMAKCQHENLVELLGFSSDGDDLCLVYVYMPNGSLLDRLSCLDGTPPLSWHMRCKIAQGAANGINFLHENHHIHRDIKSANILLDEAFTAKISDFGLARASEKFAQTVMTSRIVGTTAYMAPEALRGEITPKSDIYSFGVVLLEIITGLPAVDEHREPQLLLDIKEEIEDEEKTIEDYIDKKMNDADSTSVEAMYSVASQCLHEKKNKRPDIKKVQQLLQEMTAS

[7] = molecular target: Insulin receptor-related protein (Homo sapiens) (UniProt P14616); conditions: at 1 µM
Chain of Insulin receptor-related protein (Homo sapiens) (P14616 27-742 limits assumed): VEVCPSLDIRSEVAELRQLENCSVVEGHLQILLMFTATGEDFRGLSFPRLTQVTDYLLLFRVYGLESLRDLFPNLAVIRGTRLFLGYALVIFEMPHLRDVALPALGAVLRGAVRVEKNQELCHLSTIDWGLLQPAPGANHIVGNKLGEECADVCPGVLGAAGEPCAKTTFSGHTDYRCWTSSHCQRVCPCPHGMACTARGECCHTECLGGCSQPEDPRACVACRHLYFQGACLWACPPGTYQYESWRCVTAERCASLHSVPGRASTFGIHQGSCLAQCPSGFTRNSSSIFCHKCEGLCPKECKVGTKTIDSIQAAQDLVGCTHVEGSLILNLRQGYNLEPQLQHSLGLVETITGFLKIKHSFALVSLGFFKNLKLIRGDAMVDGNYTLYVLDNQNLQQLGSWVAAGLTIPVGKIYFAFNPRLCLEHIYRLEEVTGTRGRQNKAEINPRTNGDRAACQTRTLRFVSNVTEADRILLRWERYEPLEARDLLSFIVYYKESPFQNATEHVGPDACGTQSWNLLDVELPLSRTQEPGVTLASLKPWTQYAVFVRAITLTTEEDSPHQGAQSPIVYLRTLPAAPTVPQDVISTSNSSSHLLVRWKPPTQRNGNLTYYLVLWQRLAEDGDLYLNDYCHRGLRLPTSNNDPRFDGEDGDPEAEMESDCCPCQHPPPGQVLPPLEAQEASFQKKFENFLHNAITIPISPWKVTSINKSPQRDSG
Chain of Insulin receptor-related protein (Homo sapiens) (P14616 747-1297 limits assumed): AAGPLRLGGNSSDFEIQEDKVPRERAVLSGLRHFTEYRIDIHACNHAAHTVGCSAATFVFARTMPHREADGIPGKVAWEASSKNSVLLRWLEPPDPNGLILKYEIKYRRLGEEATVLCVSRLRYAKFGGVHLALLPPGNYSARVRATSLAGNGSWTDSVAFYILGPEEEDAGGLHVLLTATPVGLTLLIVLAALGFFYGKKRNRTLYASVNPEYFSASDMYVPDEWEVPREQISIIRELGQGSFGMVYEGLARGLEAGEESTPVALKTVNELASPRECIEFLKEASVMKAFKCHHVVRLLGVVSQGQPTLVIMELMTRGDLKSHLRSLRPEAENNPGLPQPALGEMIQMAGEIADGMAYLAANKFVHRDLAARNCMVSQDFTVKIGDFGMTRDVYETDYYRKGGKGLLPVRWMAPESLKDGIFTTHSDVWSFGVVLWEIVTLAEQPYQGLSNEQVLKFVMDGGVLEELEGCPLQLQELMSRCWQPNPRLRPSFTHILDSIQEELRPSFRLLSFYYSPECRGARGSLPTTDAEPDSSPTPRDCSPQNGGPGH

[8] = molecular target: Insulin receptor-related protein (Homo sapiens) (UniProt P14616); conditions: at 10 µM
[9] = molecular target: T2, Tyrosine-protein kinase ITK/TSK (Homo sapiens) (UniProt Q08881); conditions: at 1 µM
T2 sequence (whole entry): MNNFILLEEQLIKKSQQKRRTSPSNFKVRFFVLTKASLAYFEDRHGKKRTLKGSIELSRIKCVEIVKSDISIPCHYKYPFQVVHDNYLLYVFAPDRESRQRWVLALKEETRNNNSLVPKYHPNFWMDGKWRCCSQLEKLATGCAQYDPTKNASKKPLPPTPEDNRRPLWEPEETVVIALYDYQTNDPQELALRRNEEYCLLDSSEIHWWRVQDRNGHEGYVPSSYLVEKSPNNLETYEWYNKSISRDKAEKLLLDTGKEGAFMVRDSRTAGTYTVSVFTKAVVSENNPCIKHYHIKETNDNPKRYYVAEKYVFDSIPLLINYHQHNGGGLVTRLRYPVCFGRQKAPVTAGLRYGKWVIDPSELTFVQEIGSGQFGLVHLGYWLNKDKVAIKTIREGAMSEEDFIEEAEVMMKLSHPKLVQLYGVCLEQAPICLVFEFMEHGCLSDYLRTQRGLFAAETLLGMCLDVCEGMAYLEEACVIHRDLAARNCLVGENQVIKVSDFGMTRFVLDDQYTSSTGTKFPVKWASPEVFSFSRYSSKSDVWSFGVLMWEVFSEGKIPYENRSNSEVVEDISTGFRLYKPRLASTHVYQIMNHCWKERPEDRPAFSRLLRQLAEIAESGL

[10] = molecular target: T1, Interleukin-1 receptor-associated kinase 4 (Homo sapiens); conditions: at 10 µM

Chain of Insulin receptor (Homo sapiens) (P06213 28-758 limits assumed): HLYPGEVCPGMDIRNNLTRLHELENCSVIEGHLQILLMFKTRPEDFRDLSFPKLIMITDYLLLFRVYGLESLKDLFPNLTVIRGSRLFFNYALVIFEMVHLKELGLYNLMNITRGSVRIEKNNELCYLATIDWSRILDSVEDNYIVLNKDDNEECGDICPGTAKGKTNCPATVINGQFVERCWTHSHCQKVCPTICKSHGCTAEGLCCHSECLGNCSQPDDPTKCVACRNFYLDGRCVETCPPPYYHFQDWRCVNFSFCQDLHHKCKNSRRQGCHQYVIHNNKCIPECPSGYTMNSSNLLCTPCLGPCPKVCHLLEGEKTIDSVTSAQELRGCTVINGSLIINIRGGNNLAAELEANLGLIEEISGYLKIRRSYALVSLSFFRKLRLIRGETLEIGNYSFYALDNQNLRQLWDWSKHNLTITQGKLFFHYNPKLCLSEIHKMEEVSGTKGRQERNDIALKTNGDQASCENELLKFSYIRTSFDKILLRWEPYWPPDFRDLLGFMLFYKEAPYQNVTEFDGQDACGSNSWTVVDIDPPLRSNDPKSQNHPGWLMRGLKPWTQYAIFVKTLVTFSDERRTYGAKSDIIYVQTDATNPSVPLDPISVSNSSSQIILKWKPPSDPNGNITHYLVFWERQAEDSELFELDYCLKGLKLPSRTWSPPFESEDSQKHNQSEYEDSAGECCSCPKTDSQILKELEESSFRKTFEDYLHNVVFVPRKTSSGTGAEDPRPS
Chain of Insulin receptor (Homo sapiens) (P06213 763-1382 limits assumed): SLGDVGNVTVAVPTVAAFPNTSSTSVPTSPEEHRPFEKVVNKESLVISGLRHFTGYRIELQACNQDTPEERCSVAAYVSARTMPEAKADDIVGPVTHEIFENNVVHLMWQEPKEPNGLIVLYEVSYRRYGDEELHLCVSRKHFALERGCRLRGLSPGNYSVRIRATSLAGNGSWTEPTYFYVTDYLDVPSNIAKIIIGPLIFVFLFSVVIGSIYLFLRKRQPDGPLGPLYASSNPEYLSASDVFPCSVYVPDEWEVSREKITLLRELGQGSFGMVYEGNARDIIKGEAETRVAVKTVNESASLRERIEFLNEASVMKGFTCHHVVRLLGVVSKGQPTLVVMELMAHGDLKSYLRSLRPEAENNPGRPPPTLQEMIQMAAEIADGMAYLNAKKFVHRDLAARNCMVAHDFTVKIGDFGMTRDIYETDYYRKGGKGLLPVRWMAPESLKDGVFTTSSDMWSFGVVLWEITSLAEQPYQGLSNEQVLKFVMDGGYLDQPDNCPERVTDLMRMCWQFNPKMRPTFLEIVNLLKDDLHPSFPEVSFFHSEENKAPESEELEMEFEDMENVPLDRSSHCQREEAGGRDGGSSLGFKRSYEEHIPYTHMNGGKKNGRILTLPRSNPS

| Structure (SMILES) | residual activity [1] [%] | residual activity [2] [%] | residual activity [3] [%] | residual activity [4] [%] | residual activity [5] [%] | residual activity [6] [%] | residual activity [7] [%] | residual activity [8] [%] | residual activity [9] [%] | residual activity [10] [%] |
| --- | --- | --- | --- | --- | --- | --- | --- | --- | --- | --- |
| Nc1ncnc2c1c(-c1ccc(Oc3ccccc3)cc1)cn2C1CCCC1 | 109 | 90 | 50 | 83 | 74 | 94 | 114 | 15 | 58 | – |
| O=c1cc(N2CCNCC2)oc2c(-c3ccccc3)cccc12 | 94 | – | – | 92 | 76 | 93 | – | 70 | 83 | 96 |
| O=C1Cc2c([nH]c3ccc(Br)cc23)-c2ccccc2N1 | – | 93 | 81 | 94 | 68 | 81 | – | 82 | 83 | 36 |
| O=C1NC(=O)c2c1c1c3ccccc3[nH]c1n1cncc21 | 15 | 31 | 19 | 76 | 66 | 61 | 5 | 3 | 85 | 56 |
| Nc1ncnc2[nH]nc(Nc3ccc(F)cc3)c12 | 103 | 97 | 90 | 93 | 101 | – | 124 | 106 | 103 | 58 |
| O=C(O)/C=C/c1cc(Br)c(Br)c(Br)c1Br | 141 | 100 | 90 | 101 | 68 | – | – | – | – | 94 |
| CC(C)c1nn(-c2c(Cl)cccc2Cl)c2nc(Cc3ccc(OCCO)cc3)[nH]c(=O)c12 | – | 102 | 99 | 103 | 84 | 104 | – | – | 98 | 91 |
| N#C/C(=C\c1ccc(O)c(O)c1)C(=O)NCc1ccccc1 | 89 | 100 | 85 | – | 81 | – | 88 | 85 | 104 | 100 |
| O=C(CCCc1ccc(-c2ccccc2F)cc1)Nc1ccc(O)cc1 | 102 | 97 | 97 | 78 | – | 93 | 88 | 98 | 90 | 82 |
| CN([C@@H](Cc1ccc(OS(=O)(=O)c2cccc3cnccc23)cc1)C(=O)N1CCN(c2ccccc2)CC1)S(=O)(=O)c1cccc2cnccc12 | 84 | – | – | – | – | – | – | – | – | – |
| N#C/C(=C1/Nc2ccccc2S1)c1ccnc(NCCc2cccnc2)n1 | 137 | 98 | 83 | 80 | 70 | 80 | 132 | 63 | – | 31 |
| O=C1NC(=O)C(c2c[nH]c3ccccc23)=C1c1c[nH]c2ccccc12 | 62 | 100 | – | – | – | 81 | 120 | 37 | 100 | 27 |
| CCOC(=O)c1c(C)[nH]c(/C=C2\C(=O)Nc3ccccc32)c1C | 96 | 84 | 93 | 94 | 99 | 97 | 93 | 81 | 79 | 49 |
| O=C(Nc1ccc(Cl)cc1)c1ccccc1NCc1ccncc1 | 79 | 102 | 100 | – | – | – | – | – | – | – |
| COc1cc2nccc(Oc3ccc(NC(=S)NC(=O)c4ccccc4C)cc3)c2cc1OC | 138 | 97 | 92 | 79 | 67 | 96 | 121 | 74 | 79 | – |
| O=C1Nc2ccc(Cl)cc2/C1=C/c1cc(Cl)c(O)c(Cl)c1 | 63 | 95 | 57 | 84 | 81 | 75 | 111 | 74 | – | 51 |

| Structure (SMILES) | residual activity [1] [%] | residual activity [2] [%] | residual activity [3] [%] | residual activity [4] [%] | residual activity [5] [%] | residual activity [6] [%] | residual activity [7] [%] | residual activity [8] [%] | residual activity [9] [%] | residual activity [10] [%] |
| --- | --- | --- | --- | --- | --- | --- | --- | --- | --- | --- |
| CCCC(=O)Oc1ccc2[nH]c(C(=O)c3cc4ccccc4[nH]3)cc2c1 | 77 | 90 | 89 | 85 | 69 | – | 134 | 80 | 105 | – |
| CCCCc1c(-c2ccc(OC)cc2)[nH]c2nccnc12 | – | 66 | 75 | 62 | 81 | 79 | 100 | 88 | 82 | 65 |
| COc1ccc2c(c1)c(C1=C(c3c[nH]c4ccccc34)C(=O)NC1=O)cn2CCCN(C)C | 73 | 97 | 71 | 81 | 75 | – | 122 | 67 | 101 | – |
| CSc1nc(-c2ccc(F)cc2)c(-c2ccnc(NC(C)c3ccccc3)c2)[nH]1 (centres undefined) | 93 | 102 | 98 | – | – | 23 | – | 73 | 70 | 13 |
| O=C1C(Cl)=C(N2C(=O)CCC2=O)C(=O)c2ccccc21 | 87 | 89 | 93 | 85 | – | 75 | – | – | – | 83 |
| CCN(CC)CCNC(=O)c1c(C)[nH]c(/C=C2\C(=O)Nc3ccc(Cl)cc32)c1C | 6 | 8 | 0 | 9 | 0 | 22 | 13 | 0 | 21 | 7 |
| CN(C)S(=O)(=O)c1ccc2c(c1)/C(=C/c1cc3c([nH]1)CCCC3)C(=O)N2 | 88 | – | 95 | 9 | 0 | 19 | 85 | 77 | 23 | 17 |
| O=C(NC(NC(=S)Nc1ccc(F)c([N+](=O)[O-])c1)C(Cl)(Cl)Cl)C(c1ccccc1)c1ccccc1 (centres undefined) | 96 | 98 | 93 | – | – | – | 126 | – | – | – |
| O=c1cc(N2CCOCC2)oc2c1ccc1ccccc12 | 91 | 103 | 97 | 83 | 88 | 96 | – | 98 | 96 | 88 |
| O=C1NC(=O)C(c2cn(CCCO)c3ncccc23)=C1c1cnccn1 | 96 | 94 | 92 | 98 | 98 | 87 | – | – | 94 | 70 |
| CC(C)[C@H](CO)Nc1nc(Nc2cc(N)cc(Cl)c2)c2ncn(C(C)C)c2n1 | 50 | 55 | 6 | 94 | 49 | 39 | – | – | – | 7 |
| Cn1sc(=O)n(Cc2ccccc2)c1=O | 82 | 96 | 93 | – | – | 74 | – | – | 97 | 76 |
| CC(C)(C)n1nc(Cc2cccc3ccccc23)c2c(N)ncnc21 | 65 | 95 | 63 | 90 | 77 | 105 | 124 | 78 | 107 | 81 |
| NCCNc1ncc(C(N)=O)c(Nc2cccc(C(F)(F)F)c2)n1 | 77 | 74 | 34 | – | – | – | 142 | 55 | – | 51 |
| N#Cc1c(NC(=O)c2cccc3ccccc23)sc2c1CCCC2 | – | – | 92 | – | – | – | – | – | – | – |
